Source: PubChem (National Center for Advancing Translational Sciences (NCATS))
The list is not random: actives were taken first. Their share in the collection is about 11%.
hNpr1 antagonist: Natriuretic polypeptide receptor (hNpr1) antagonism - Primary qHTS | Atrial natriuretic peptide receptor 1 (Homo sapiens), P16066 | HEK293 hNpr1 GloSensor cGMP, ANP-stimulated luminescence | Potency, µM (series often up to 46.3 µM), without a hit: at the highest dose activity change, negative = inhibition, hits mostly inhibitors | 76,000 compounds, 1.6% hits | AID 1347048, 2019; calls by dose curve; note: % is set by controls: 0 for no effect and ±100 for the full control effect; nearly all actives have a fitted effect of over 60% in size
Target sequence (P16066 whole entry, looked up): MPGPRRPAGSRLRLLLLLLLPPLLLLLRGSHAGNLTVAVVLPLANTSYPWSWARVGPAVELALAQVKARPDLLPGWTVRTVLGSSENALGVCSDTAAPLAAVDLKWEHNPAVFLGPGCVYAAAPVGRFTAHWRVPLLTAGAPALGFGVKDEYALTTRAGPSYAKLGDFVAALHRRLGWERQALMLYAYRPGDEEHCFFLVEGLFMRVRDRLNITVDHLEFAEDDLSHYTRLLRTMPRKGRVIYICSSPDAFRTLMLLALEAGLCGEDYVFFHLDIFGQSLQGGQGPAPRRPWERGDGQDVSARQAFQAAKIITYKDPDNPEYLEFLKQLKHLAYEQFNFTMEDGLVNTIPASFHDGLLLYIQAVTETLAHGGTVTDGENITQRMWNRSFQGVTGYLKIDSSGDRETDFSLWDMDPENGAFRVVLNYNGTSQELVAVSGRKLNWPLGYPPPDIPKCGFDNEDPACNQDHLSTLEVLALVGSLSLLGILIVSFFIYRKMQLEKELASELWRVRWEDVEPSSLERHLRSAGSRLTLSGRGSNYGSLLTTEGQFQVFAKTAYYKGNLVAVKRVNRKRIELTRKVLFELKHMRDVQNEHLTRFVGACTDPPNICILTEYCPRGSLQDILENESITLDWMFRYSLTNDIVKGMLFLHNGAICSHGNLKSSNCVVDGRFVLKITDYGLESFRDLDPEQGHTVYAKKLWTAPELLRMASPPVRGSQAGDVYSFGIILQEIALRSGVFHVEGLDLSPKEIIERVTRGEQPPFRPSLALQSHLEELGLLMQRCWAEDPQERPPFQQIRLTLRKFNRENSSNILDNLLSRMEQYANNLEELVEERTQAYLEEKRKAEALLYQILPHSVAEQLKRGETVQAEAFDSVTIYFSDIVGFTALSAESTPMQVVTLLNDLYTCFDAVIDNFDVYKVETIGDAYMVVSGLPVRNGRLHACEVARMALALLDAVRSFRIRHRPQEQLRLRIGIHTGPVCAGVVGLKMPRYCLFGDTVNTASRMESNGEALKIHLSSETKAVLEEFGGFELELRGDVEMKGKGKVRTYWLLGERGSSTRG
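HEK293 cells stably expressing human Npr1 and cGMP GloSensor pGS-40F, loaded 2 h with 2% GloSensor reagent, given compound 30 min at room temperature. Luminescence read before and 20 min after 0.1 nM hNppA.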
HEK293 tox: Cytotoxic Profiling in HEK 293 Cell Line of Diverse Libraries Using Quantitative High-Throughput Screening; 94,000 compounds, 6.6% hits; Potency, µM (series often up to 115 µM), inactives show top-dose activity change, negative = cytotoxicity, actives largely listed as inhibitors; HEK 293 viability, ATP luminescence (CellTiter-Glo), 48-72 h; note: % is set by controls: 0 for no effect and ±100 for the full control effect; nearly all actives have a fitted effect of over 60% in size
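CellTiter-Glo luminescence (cellular ATP) was read after 48 or 72 hr of compound exposure at 37 degree Celsius. Cells were HEK 293 plated at 250 cells/well.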
FLuc inh: Firefly luciferase inhibition profiling of diverse chemical library using quantitative high-throughput screening. AID 1347043, 2019. purified P. pyralis luciferase, luminescence, biochemical. Luciferin 4-monooxygenase (Photinus pyralis), P08659. Potency, µM (doses to about 115 µM), usual class: inhibitors. 76,000 compounds, 2.5% hits; note: % is set by controls: 0 for no effect and ±100 for the full control effect; nearly all actives have a fitted effect of over 65% in size
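Purified 10nM P. pyralis luciferase with 10uM D-luciferin and 10uM ATP in 50mM Tris acetate pH 7.5, 10mM Mg acetate, 0.01% Tween-20, 0.05% BSA. qHTS titration; luminescence read by CCD imager.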
NIH3T3 tox: Cytotoxic Profiling in NIH 3T3 Cell Line of Diverse Libraries Using Quantitative High-Throughput Screening; 94,000 compounds, 4.3% hits; Potency, µM (doses to about 96.7 µM), for inactives: at the highest dose activity change, negative = cytotoxicity, usual class: inhibitors; AID 1345082, 2018; NIH 3T3 viability, CellTiter-Glo ATP luminescence, 48-72 h; note: % is set by controls: 0 for no effect and ±100 for the full control effect; nearly all actives have a fitted effect of over 55% in size
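Luminescent ATP readout (CellTiter-Glo, 10 min RT) after 48 or 72 hr compound exposure of NIH 3T3 cells seeded at 400 cells/well in 1536-well format; quantitative HTS.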
Npr1 antag conf: Natriuretic polypeptide receptor (hNpr1) antagonism - Confirmation; shares compounds with hNpr1 antagonist; HEK293 hNpr1 cGMP GloSensor luminescence, ANP-stimulated; Potency, µM (series often up to 57.6 µM), inactives show at the highest dose activity change, negative = inhibition, most hits filed as inhibitors; 1,400 compounds, 76% hits; calls by dose curve; note: nearly all actives have a fitted effect of over 70% in size
NPR2 antag: Natriuretic polypeptide receptor (hNpr2) antagonism - Subtype selectivity assay. shares compounds with hNpr1 antagonist. HEK293 hNpr2 GloSensor cGMP luminescence, CNP-stimulated. Potency, µM (doses to about 57.6 µM), for the others: top-dose activity change, negative = inhibition, most hits filed as inhibitors. 1,400 compounds, 67% hits; calls by dose curve; note: nearly all actives have a fitted effect of over 70% in size
FLuc counter: Natriuretic polypeptide receptor (hNpr1) antagonism - Confirmation firefly luciferase (FLuc) inhibition counterscreen; shares compounds with hNpr1 antagonist; purified FLuc enzyme, luminescence, Km substrate; Potency, µM (titrated, usually from 57.6 µM), for inactives: top-dose activity change, negative = inhibition, usual class: inhibitors; 1,400 compounds, 0.7% hits; AID 1347047, 2019; note: series mostly up to about 58 µM; 0% is about no effect
GloSensor ctrl: Natriuretic polypeptide receptor (hNpr1) antagonism - Counterscreen GloSensor control cell line | shares compounds with hNpr1 antagonist | HEK293 GloSensor cGMP, SNP-stimulated, luminescence | Potency, µM (top dose mostly 57.6 µM), for inactives: at the top dose activity change, negative = inhibition, hits mostly inhibitors | 1,400 compounds, 69% hits; calls by dose curve; note: % is set by controls: 0 for no effect and ±100 for the full control effect; nearly all actives have a fitted effect of over 70% in size
Active calls of the source: *; [ ] = remark or other dose. Unless noted, calls come from the whole dose curve; as a rule, active = well fitted curve in the direction sought with a large enough effect; inconclusive = small, poorly fitted or top-dose-only effect, or another doubt; inactive = no such curve, though single readings can be large; an effect the other way counts as inactive or inconclusive. Potency is the fitted concentration of half-maximal effect.

What do the screens show for `CC(C)(C)CC(=O)N[C@H]1C[C@@H](Cc2cc(CN3CCN(c4ccccc4)CC3)on2)C1(C)C`?
hNpr1 antagonist: 2.82µM*; HEK293 tox: 25.1µM*; FLuc inh: inactive; NIH3T3 tox: inconclusive; Npr1 antag conf: 3.06µM*; NPR2 antag: 3.43µM*; FLuc counter: 3.8%; GloSensor ctrl: 2.43µM*

How did CC(C)c1nnsc1CNCc1ccccc1OCCCCN1CCOCC1 do in these assays?
hNpr1 antagonist: -8.5%; HEK293 tox: -5.0%; FLuc inh: inactive; NIH3T3 tox: -9.1%

Results for CCc1ccc(CNC(=O)c2cc3n(n2)CC(c2ccc4c(c2)OCO4)OC3)cc1 (stereo not given) ?
hNpr1 antagonist: -28.1%; HEK293 tox: inconclusive; FLuc inh: inactive; NIH3T3 tox: inconclusive; Npr1 antag conf: inconclusive; NPR2 antag: -20.2%; FLuc counter: -7.1%; GloSensor ctrl: inconclusive

Results for O=C(c1cccc(F)c1)N1CCN(c2cc(-c3ccc(Cl)cc3)[nH]n2)CC1 ?
hNpr1 antagonist: inconclusive; HEK293 tox: inconclusive; FLuc inh: inactive; NIH3T3 tox: inconclusive; Npr1 antag conf: 24.3µM*; NPR2 antag: inconclusive; FLuc counter: -4.5%; GloSensor ctrl: inconclusive

How did COc1ccc(-c2ccc(C(=O)N3CCN(C(=O)c4c(C)noc4C)CC3)cc2)nn1 do in these assays?
HEK293 tox: -0.4%; NIH3T3 tox: -26.6%

How did COc1ccc(-c2noc(CC3CCN(C(=O)Cc4ccccc4Cl)CC3)n2)cc1 do in these assays?
hNpr1 antagonist: 10µM*; HEK293 tox: inconclusive; FLuc inh: inactive; NIH3T3 tox: inconclusive; Npr1 antag conf: 17.2µM*; NPR2 antag: 21.7µM*; FLuc counter: 0.8%; GloSensor ctrl: 19.3µM*

What do the screens show for `Cn1nccc1-c1ncc2c(n1)OCCN(Cc1ccc(F)cc1F)C2=O`?
hNpr1 antagonist: 35.5µM*; HEK293 tox: inconclusive; FLuc inh: inactive; NIH3T3 tox: inconclusive; Npr1 antag conf: 35.3µM*; NPR2 antag: 35.3µM*; FLuc counter: 5.1%[86.2 µM]; GloSensor ctrl: 39.6µM*

Results for CCC1=C(C(=O)OC)C(c2ccccc2Cl)N2C(CC(=O)N(C)Cc3ccccc3)=CSC2=N1 (stereo not given) ?
hNpr1 antagonist: inconclusive; HEK293 tox: inconclusive; FLuc inh: inactive; NIH3T3 tox: inconclusive; Npr1 antag conf: inconclusive; NPR2 antag: inconclusive; FLuc counter: 1.0%; GloSensor ctrl: inconclusive

How did COC(=O)c1cccc(NC(=S)N[C@@H]2C=C[C@@H](c3c(C)nn(-c4ccc(F)cc4)c3C)C2)c1 do in these assays?
hNpr1 antagonist: inconclusive; HEK293 tox: 31.6µM*; FLuc inh: inactive; NIH3T3 tox: inconclusive; Npr1 antag conf: 21.7µM*; NPR2 antag: inconclusive; FLuc counter: -23.2%; GloSensor ctrl: 21.7µM*

How did COCCNC(=O)c1cc(-c2ccccc2C(F)(F)F)nc2c1cnn2C do in these assays?
HEK293 tox: -10.5%; NIH3T3 tox: -4.7%

What do the screens show for `COc1ccnc(-c2nnc3ccc(N4CCN(C(=O)c5ccco5)CC4)nn23)c1`?
hNpr1 antagonist: 3.2%[70.6 µM]; HEK293 tox: 0.0%[172 µM]; FLuc inh: inactive; NIH3T3 tox: inconclusive

Results for COC(=O)c1ccc(COC(=O)C2=CN(C)S(=O)(=O)N=C2C)o1 ?
hNpr1 antagonist: inconclusive; HEK293 tox: -29.9%; FLuc inh: inactive; NIH3T3 tox: -30.4%; Npr1 antag conf: 24.3µM*; NPR2 antag: inconclusive; FLuc counter: 2.8%; GloSensor ctrl: 19.3µM*

Results for CCOc1cccc2c1OC[C@@H]1CN(CCC#N)C(=O)CCN(C(=O)c3cccs3)[C@H]21 ?
HEK293 tox: -0.3%; NIH3T3 tox: inconclusive

Results for O=C(c1ccc(C(F)(F)F)cc1)N1CCC(C(=O)N2CCC(c3nc4ccncc4[nH]3)C2)CC1 (stereo not given) ?
HEK293 tox: -11.9%; NIH3T3 tox: -21.7%

What do the screens show for `COc1ccc(NC(=O)c2nc3sccn3c2-c2ccc(OC)cc2)cc1`?
HEK293 tox: inconclusive; NIH3T3 tox: -20.9%

Results for COc1ccc(-c2ccnc3nc(-c4ccccc4OC)nn23)cc1OC ?
hNpr1 antagonist: 0.0%; HEK293 tox: inconclusive; FLuc inh: inactive; NIH3T3 tox: inconclusive

Results for C[S+](=O)([O-])CCn1ncc2cc(OCc3cccc(-c4ccc(Cl)cc4)c3)ccc21 ?
hNpr1 antagonist: inconclusive; HEK293 tox: inconclusive; FLuc inh: inactive; NIH3T3 tox: inconclusive; Npr1 antag conf: 31.4µM*; NPR2 antag: 31.4µM*; FLuc counter: inconclusive; GloSensor ctrl: 35.3µM*

Results for CN(C)C(=O)N1C2CCC1CN(c1ccc(C(F)(F)F)cc1)C2 ?
HEK293 tox: inconclusive; NIH3T3 tox: inconclusive; Npr1 antag conf: 24.1µM*; NPR2 antag: 19.1µM*; FLuc counter: 0.7%; GloSensor ctrl: 15.2µM*

What do the screens show for `O=C(CN1C(=O)NC(c2ccc(Cl)cc2)C2=C1COC2=O)Nc1cccc(C(F)(F)F)c1` (stereo not given)?
hNpr1 antagonist: inconclusive; HEK293 tox: inconclusive; FLuc inh: inactive; NIH3T3 tox: inconclusive; Npr1 antag conf: inconclusive; NPR2 antag: inconclusive; FLuc counter: -19.4%; GloSensor ctrl: inconclusive

What do the screens show for `O=C(c1ccc(Cl)cc1)N1CCN(CCCn2nc3n(c2=O)CCCC3)CC1`?
HEK293 tox: -18.7%; NIH3T3 tox: -29.3%

Results for O=C1Nc2ccccc2CN(CC2CCOCC2)C12CCNCC2 ?
HEK293 tox: inactive; NIH3T3 tox: 4.0%
